Values joined by “and” are separate entries in the source; they are usually repeats but may differ in a detail not shown here. Identical values can stand only once. Records with an inconclusive call do not appear. Active and inactive are the calls of the source. Unless noted, the call rests on the fitted dose curve; in most records, active means well fitted curve in the direction sought with a large enough effect in the repeat runs; inconclusive means weak or mixed curves; inactive means no such curve, though single readings can be large; an effect the other way counts as inactive or inconclusive.
How the values were obtained:
[1] = qHTS RealTime-Glo MT Cell Viability Assay in HepG2 cells - 24 hour (AID 1224867); further: nearly all actives have a fitted effect of over 50% in size
Method in brief: (§1)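 Cell number in HepG2 cultures estimated from NanoLuc luminescence generated by metabolic reduction of a prosubstrate by living cells. The homogeneous, nonlytic format allowed repeated reads at 0, 8, 16, 24, 32 and 40 h of compound exposure.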

[2] = qHTS RealTime-Glo MT Cell Viability Assay in HEK293 cells - 32 hour (AID 1224868); further: top concentration of the series differs between compounds; nearly all actives have a fitted effect of over 50% in size
Method in brief: (§2)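 Homogeneous bioluminescent viability format in HEK293 cells (600 cells/well). Following 5 h at 37 C/5% CO2, 23 nL compound was pintooled; the signal was measured repeatedly during 40 h incubation.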

[3] = A CellTox Green Cytotoxicity Assay to monitor cytotoxicity in HEK293 cells - 0 hour (AID 1224869); further: nearly all actives have a fitted effect of over 50% in size
Method in brief: (§3)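 Fluorescence intensity, read at 0, 8, 16, 24, 32 and 40 h of compound treatment, reflected dye binding to DNA of dead HEK293 cells; compounds (23 nL, DMSO) were added 5 h after plating cells with reagent.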

[4] = qHTS RealTime-Glo MT Cell Viability Assay in HepG2 cells - 40 hour (AID 1224870); further: nearly all actives have a fitted effect of over 50% in size
Method in brief: (§4)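 HepG2 cells (600/well) mixed with RealTime-Glo MT reagent, settled 5 h at 37 C/5% CO2 before compound addition. Nonlytic NanoLuc luminescence from viable-cell prosubstrate reduction read repeatedly during 40 h treatment at 37 C.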

[5] = A CellTox Green Cytotoxicity Assay to monitor cytotoxicity in HEK293 cells - 40 hour (AID 1224871); further: nearly all actives have a fitted effect of over 45% in size
Method in brief: as §3

[6] = qHTS RealTime-Glo MT Cell Viability Assay in HEK293 cells - 16 hour (AID 1224872)
Method in brief: as §2

[7] = qHTS RealTime-Glo MT Cell Viability Assay in HepG2 cells - 8 hour (AID 1224873); further: nearly all actives have a fitted effect of over 55% in size
Method in brief: as §4

[8] = qHTS RealTime-Glo MT Cell Viability Assay in HEK293 cells - 40 hour (AID 1224874); details: RealTime-Glo luminescence; max response: hits give low values; further: nearly all actives have a fitted effect of over 50% in size
Method in brief: (§5)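 Viable HEK293 cells reduce a cell-permeant prosubstrate; the product diffuses out and is consumed by NanoLuc in the medium to give light. Compounds went in after a 5 h incubation and plates were read over the treatment course.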

[9] = A CellTox Green Cytotoxicity Assay to monitor cytotoxicity in HEK293 cells - 24 hour (AID 1224875); further: nearly all actives have a fitted effect of over 45% in size
Method in brief: as §3

[10] = A CellTox Green Cytotoxicity Assay to monitor cytotoxicity in HepG2 cells - 16 hour (AID 1224876); further: nearly all actives have a fitted effect of over 45% in size
Method in brief: (§6)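 Using 1536-well format, dye-containing HepG2 suspension was seeded, allowed 5 h at 37 C/5% CO2, dosed by pintool with compounds, positive and negative controls, and imaged for fluorescence across 40 h.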

[11] = qHTS RealTime-Glo MT Cell Viability Assay in HepG2 cells - 32 hour (AID 1224877); further: nearly all actives have a fitted effect of over 55% in size
Method in brief: as §1

[12] = A CellTox Green Cytotoxicity Assay to monitor cytotoxicity in HepG2 cells - 24 hour (AID 1224878); further: nearly all actives have a fitted effect of over 45% in size
Method in brief: as §6

[13] = A CellTox Green Cytotoxicity Assay to monitor cytotoxicity in HepG2 cells - 40 hour (AID 1224879); further: nearly all actives have a fitted effect of over 40% in size
Method in brief: as §6

[14] = qHTS RealTime-Glo MT Cell Viability Assay in HEK293 cells - 0 hour (AID 1224880)
Method in brief: as §5

[15] = A CellTox Green Cytotoxicity Assay to monitor cytotoxicity in HEK293 cells - 32 hour (AID 1224881); further: nearly all actives have a fitted effect of over 40% in size
Method in brief: as §3

[16] = A CellTox Green Cytotoxicity Assay to monitor cytotoxicity in HepG2 cells - 0 hour (AID 1224882); further: nearly all actives have a fitted effect of over 35% in size
Method in brief: as §6

[17] = A CellTox Green Cytotoxicity Assay to monitor cytotoxicity in HepG2 cells - 32 hour (AID 1224883); further: nearly all actives have a fitted effect of over 50% in size
Method in brief: as §6

[18] = qHTS assay to identify small molecule antagonists of the estrogen related receptor (ERR) signaling pathway from Tox21 library (AID 1224848); further: nearly all actives have a fitted effect of over 50% in size
Method in brief: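 ERR reporter cell line (from NTP) seeded 2,000 cells/well, rested 6 h at 37 C/5% CO2, then pin-dosed with compounds in DMSO. After 18 h at 37 C, ONE-Glo added; luminescence read after 30 min at room temperature.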

[19] = qHTS assay to identify small molecule agonists of the estrogen related receptor (ERR) signaling pathway from Tox21 library (AID 1224849; calls by dose curve; further: nearly all actives have a fitted effect of over 15% in size); details: ERR reporter cell line, ONE-Glo luciferase, 18 h; at 92.4 µM (top of the series)
Method in brief: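 Screening used an NTP-provided ERR luciferase cell line. Compounds in DMSO were added 6 h after seeding and left 18 h at 37 C before a 30 min ONE-Glo step and luminescence reading.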
On the % scale 0 is the no-effect control and ±100 the full control effect.

Nc1c(Cl)c(Cl)nc(C(=O)O)c1Cl
inactive: outcome [1] | Potency [2] | Potency [3] | outcome [4] | Potency [5] | outcome [6] | outcome [7] | max response [8] 19.5% and -5.11% and 22.8% | Potency [9] | Potency [10] | outcome [11] | Potency [12] | Potency [13] | outcome [14] | Potency [15] | Potency [16]

CCCN(CCC)N=O
inactive: outcome [1] | Potency [2] | Potency [3] | outcome [4] | Potency [5] | outcome [6] | outcome [7] | max response [8] -0.648% and 5.21% | Potency [9] | Potency [10] | outcome [11] | Potency [12] | Potency [13] | outcome [14] | Potency [15] | Potency [16]

[O-][Cl+2]([O-])O
inactive: outcome [1] | Potency [2] | Potency [3] | outcome [4] | Potency [5] | outcome [6] | outcome [7] | max response [8] 11.8% and -2.78% | Potency [9] | Potency [10] | outcome [11] | Potency [12] | Potency [13] | outcome [14] | Potency [15] | Potency [16] | Potency [17]

NCCc1ccc(O)cc1
inactive: outcome [1] | Potency [2] | Potency [3] | outcome [4] | Potency [5] | outcome [6] | outcome [7] | max response [8] -18.4% and 1.96% | Potency [9] | Potency [10] | outcome [11] | Potency [12] | Potency [13] | outcome [14] | Potency [15] | Potency [16] | Potency [17]

ClCCBr
inactive: Potency [18] | activity change, positive = activation [19] 3.01% and -0.293% | outcome [1] | Potency [2] | Potency [3] | outcome [4] | Potency [5] | outcome [6] | outcome [7] | max response [8] -0.15% and 0.955% | Potency [9] | Potency [10] | outcome [11] | Potency [12] | Potency [13] | outcome [14] | Potency [15] | Potency [16] | Potency [17]

BrCCBr
inactive: Potency [18] | activity change, positive = activation [19] 3.43% and 4.88% | outcome [1] | Potency [2] | Potency [3] | outcome [4] | Potency [5] | outcome [6] | outcome [7] | max response [8] 4.67% and 8.82% | Potency [9] | Potency [10] | outcome [11] | Potency [12] | Potency [13] | outcome [14] | Potency [15] | Potency [16] | Potency [17]
